biological target: T1, GABPA (Homo sapiens, UniProt Q06546 1-454); assay: DAPPL (digital affinity profiling via proximity ligation, sequencing); 10 mM Tris-HCl pH 7.5, 50 mM NaCl, 1 mM DTT, 4% glycerol, room temperature, 30 min; GST-TFs on glutathione beads, 16-mer random dsDNA library, 0.1% formaldehyde crosslink after washing; high values mean tight binding; details: protein: recombinant; tags: N-terminal GST; dsDNA, one strand shown
T1 sequence: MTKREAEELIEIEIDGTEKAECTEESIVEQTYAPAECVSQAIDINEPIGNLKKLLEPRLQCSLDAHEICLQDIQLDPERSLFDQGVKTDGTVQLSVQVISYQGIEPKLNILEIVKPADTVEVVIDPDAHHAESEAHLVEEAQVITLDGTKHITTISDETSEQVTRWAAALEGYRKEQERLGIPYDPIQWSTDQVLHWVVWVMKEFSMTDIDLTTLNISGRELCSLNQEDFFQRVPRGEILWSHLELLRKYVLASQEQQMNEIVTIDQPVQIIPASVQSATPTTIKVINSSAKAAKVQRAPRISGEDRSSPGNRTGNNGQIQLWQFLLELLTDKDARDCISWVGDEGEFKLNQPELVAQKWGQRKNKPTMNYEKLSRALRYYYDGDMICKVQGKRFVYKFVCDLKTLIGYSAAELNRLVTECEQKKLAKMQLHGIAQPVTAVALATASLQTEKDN
In short: (§1)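 Pools of DNA-barcoded human transcription factors, expressed in yeast as GST fusions on glutathione beads and combined with a tag-only sample, were incubated with 200 nmole of a 16-mer random double-stranded DNA library. Incubation took 30 min at room temperature in Tris/NaCl/DTT/glycerol buffer and was followed by washing, 0.1% formaldehyde crosslinking, proximity ligation (BsaI/T4 ligase, 1 h, 37 °C), PCR amplification and sequencing on an Illumina NextSeq500. Binding signal is the ratio of a hexamer's read frequency for a factor to its frequency for the tag-only sample.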

Point of comparison: TATTGA, binding signal 1.09 fold enrichment (6-mer frequency, TF over GST control). Against it:
- GATTCA — higher, 1.17 fold enrichment (6-mer frequency, TF over GST control)
- GCTCCA — higher, 1.33 fold enrichment (6-mer frequency, TF over GST control)
- TCCTTT — higher, 1.72 fold enrichment (6-mer frequency, TF over GST control)
- CATTCT — higher, 1.25 fold enrichment (6-mer frequency, TF over GST control)
- TTCCTG — higher, 2.17 fold enrichment (6-mer frequency, TF over GST control)
- CCTCCT — higher, 1.57 fold enrichment (6-mer frequency, TF over GST control)
- TATGAT — higher, 1.22 fold enrichment (6-mer frequency, TF over GST control)
- CGATCT — higher, 1.29 fold enrichment (6-mer frequency, TF over GST control)
- AGCTAT — higher, 1.23 fold enrichment (6-mer frequency, TF over GST control)
- TTATGC — higher, 1.22 fold enrichment (6-mer frequency, TF over GST control)
- CTTGCC — higher, 1.3 fold enrichment (6-mer frequency, TF over GST control)
- TATCAT — higher, 1.3 fold enrichment (6-mer frequency, TF over GST control)
- ATTTCA — higher, 1.23 fold enrichment (6-mer frequency, TF over GST control)
- TCTCGA — higher, 1.42 fold enrichment (6-mer frequency, TF over GST control)
- TACGCT — higher, 1.4 fold enrichment (6-mer frequency, TF over GST control)
- CTGCTG — higher, 1.27 fold enrichment (6-mer frequency, TF over GST control)
- GCCTCG — higher, 1.34 fold enrichment (6-mer frequency, TF over GST control)
- TTGATA — higher, 1.31 fold enrichment (6-mer frequency, TF over GST control)
- TGGATG — higher, 1.47 fold enrichment (6-mer frequency, TF over GST control)

biological target: T2, ERG (Homo sapiens, UniProt P11308 1-479); assay: as above; details: protein: recombinant; tags: N-terminal GST; dsDNA, one strand shown
T2 sequence: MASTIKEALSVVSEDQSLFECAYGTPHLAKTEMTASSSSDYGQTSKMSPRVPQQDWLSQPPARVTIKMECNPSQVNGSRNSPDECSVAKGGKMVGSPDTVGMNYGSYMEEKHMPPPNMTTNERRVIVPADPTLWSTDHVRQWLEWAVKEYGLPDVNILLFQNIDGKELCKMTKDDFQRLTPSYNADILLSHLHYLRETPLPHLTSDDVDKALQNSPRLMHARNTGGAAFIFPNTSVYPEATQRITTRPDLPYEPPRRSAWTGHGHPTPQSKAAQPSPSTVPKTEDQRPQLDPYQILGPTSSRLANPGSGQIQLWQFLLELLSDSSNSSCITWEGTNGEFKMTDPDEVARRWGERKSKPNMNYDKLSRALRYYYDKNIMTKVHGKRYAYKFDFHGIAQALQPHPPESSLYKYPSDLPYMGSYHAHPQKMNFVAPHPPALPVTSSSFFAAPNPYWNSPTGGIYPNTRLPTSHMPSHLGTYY
In short: as §1

Point of comparison: GCCTTA, binding signal 1.21 fold enrichment (6-mer frequency, TF over GST control). Against it:
- ATATAC — lower, 1.18 fold enrichment (6-mer frequency, TF over GST control)
- CTTTCC — higher, 2.04 fold enrichment (6-mer frequency, TF over GST control)
- ACGTCT — higher, 1.22 fold enrichment (6-mer frequency, TF over GST control)
- TCTACT — higher, 1.32 fold enrichment (6-mer frequency, TF over GST control)
- TTGGTT — higher, 1.37 fold enrichment (6-mer frequency, TF over GST control)
- GTTCTG — lower, 1.16 fold enrichment (6-mer frequency, TF over GST control)
- ATGGTT — higher, 1.35 fold enrichment (6-mer frequency, TF over GST control)
- TCCTTG — higher, 1.35 fold enrichment (6-mer frequency, TF over GST control)
- CGACTC — higher, 1.39 fold enrichment (6-mer frequency, TF over GST control)
- AAGTCC — higher, 1.35 fold enrichment (6-mer frequency, TF over GST control)
- ATTTAA — lower, 1.14 fold enrichment (6-mer frequency, TF over GST control)
- CCTGAC — higher, 1.48 fold enrichment (6-mer frequency, TF over GST control)
- CCCGAT — lower, 1.14 fold enrichment (6-mer frequency, TF over GST control)
- TAGTAT — higher, 1.23 fold enrichment (6-mer frequency, TF over GST control)
- AAACCT — lower, 1.12 fold enrichment (6-mer frequency, TF over GST control)
- GTCTCG — higher, 1.26 fold enrichment (6-mer frequency, TF over GST control)
- ACTTCA — higher, 1.4 fold enrichment (6-mer frequency, TF over GST control)
- CTCAAT — higher, 1.27 fold enrichment (6-mer frequency, TF over GST control)
- CCAATA — higher, 1.26 fold enrichment (6-mer frequency, TF over GST control)
- GATTCA — lower, 1.11 fold enrichment (6-mer frequency, TF over GST control)
- GCTCCA — lower, 1.18 fold enrichment (6-mer frequency, TF over GST control)
- TCCTTT — higher, 1.79 fold enrichment (6-mer frequency, TF over GST control)
- CATTCT — higher, 1.27 fold enrichment (6-mer frequency, TF over GST control)
- TTCCTG — higher, 2.59 fold enrichment (6-mer frequency, TF over GST control)
- CCTCCT — higher, 1.45 fold enrichment (6-mer frequency, TF over GST control)
- TATGAT — lower, 1.2 fold enrichment (6-mer frequency, TF over GST control)
- CGATCT — higher, 1.28 fold enrichment (6-mer frequency, TF over GST control)
- AGCTAT — lower, 1.17 fold enrichment (6-mer frequency, TF over GST control)
- TTATGC — higher, 1.31 fold enrichment (6-mer frequency, TF over GST control)

Source: PMC7862700, “An all-to-all approach to the identification of sequence-specific readers for epigenetic DNA modifications on cytosine”
